In PubChem BioAssay AID1159580 (chemical genetic matrix, 2015):
“And” between values parts separate entries of the source, which are not always exact repeats. Equal values may be shown once. The whole screen tested about 5,500 compounds, of which about 2,000 (36%) were called active. Roughly 18% stayed inconclusive and do not appear here. Cut-off read from the data, not from the text of the source: active = normalized growth mostly below about 0.91 (no sharp cut-off); inconclusive = no clear call, values can overlap the other calls; inactive = mostly above about 0.92. The list shows a part of the results.

Experiment: chemical genetic growth profiling, strain panel (AID 1159580);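 note: tested at 20 µM; growth read once vehicle control cultures reached saturation at 30 °C; 1 = growth at the plate median or of vehicle wells; lower values mean less growth of the strain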
Conditions: S. cerevisiae deletion strains, growth OD

Measured: normalized growth

C[C@]12C=CC(=O)C=C1CCC1C2[C@@H](O)C[C@@]2(C)C1CC[C@]2(O)C(=O)CO (stereo not given in full)
inactive: locus YAL021C, strain ccr4, hits give low values 1 | locus YAL026C, strain drs2, hits give low values 0.992 | locus YAL030W, strain snc1, hits give low values 0.993 | locus YBL061C, strain skt5, hits give low values 0.999 | locus YBR009C, strain hhf1, hits give low values 0.993 | locus YBR021W, strain FUR4, hits give low values 0.979 | locus YBR023C, strain chs3, hits give low values 1 | locus YBR171W, strain sec66, hits give low values 1.01 | locus YBR229C, strain ROT2, hits give low values 0.99 | locus YBR231C, strain swc5, hits give low values 0.991 | locus YBR279W, strain paf1, hits give low values 1 | locus YCL011C, strain gbp2, hits give low values 1.01 | locus YCL016C, strain dcc1, hits give low values 0.988 | locus YCL029C, strain bik1, hits give low values 0.985 | locus YCL061C, strain MRC1, hits give low values 1.01 | locus YCL069W, strain vba3, hits give low values 0.981 | locus YCR088W, strain abp1, hits give low values 0.994 | locus YDL005C, strain med2, hits give low values 0.999 | locus YDL035C, strain GPR1, hits give low values 0.998 | locus YDL040C, strain nat1, hits give low values 0.995 | locus YDL074C, strain BRE1, hits give low values 1.01 | locus YDL101C, strain DUN1, hits give low values 0.99 | locus YDL134C, strain PPH21, hits give low values 0.986 | locus YDL185W, strain tfp1, hits give low values 0.974 | locus YDL192W, strain arf1, hits give low values 0.985 | locus YDR001C, strain nth1, hits give low values 0.997 | locus YDR069C, strain doa4, hits give low values 0.996 | locus YDR101C, strain arx1, hits give low values 0.983 | locus YDR137W, strain rgp1, hits give low values 1.03 | locus YDR150W, strain NUM1, hits give low values 0.998 | locus YDR159W, strain sac3, hits give low values 1 | locus YDR162C, strain NBP2, hits give low values 0.992 | locus YDR195W, strain ref2 0.969 | locus YDR297W, strain sur2, hits give low values 0.99 | locus YDR318W, strain mcm21, hits give low values 0.979 | locus YDR334W, strain swr1, hits give low values 0.992 | locus YDR335W, strain msn5, hits give low values 0.996 | locus YDR388W, hits give low values 0.98 | locus YDR392W, strain spt3, hits give low values 0.953 | locus YDR502C, strain sam2, hits give low values 0.992 | locus YEL003W, strain gim4, hits give low values 0.982 | locus YEL037C, strain rad23, hits give low values 0.989 | locus YEL061C, strain CIN8 (second series), hits give low values 0.99 | locus YEL061C, strain CIN8, hits give low values 0.997 | locus YER015W, strain faa2, hits give low values 1 | locus YER016W, strain bim1, hits give low values 1 | locus YER110C, hits give low values 0.975 | locus YER111C, strain swi4, hits give low values 0.999 | locus YER155C, strain BEM2 (second series), hits give low values 1.01 | locus YER155C, strain BEM2, hits give low values 0.978 | locus YER167W, strain BCK2, hits give low values 0.987 | locus YFR010W, strain ubp6, hits give low values 0.997 | locus YGL078C, strain dbp3, hits give low values 0.998 | locus YGL086W, strain mad1, hits give low values 1 | locus YGL167C, strain pmr1, hits give low values 1.01 | locus YGL173C, strain kem1, hits give low values 0.989 | locus YGL227W, strain vid30, hits give low values 0.993 | locus YGL240W, strain doc1, hits give low values 0.99 | locus YGL248W, strain PDE1, hits give low values 0.99 | locus YGL253W, strain hxk2, hits give low values 0.991 | locus YGR135W, strain pre9, hits give low values 0.995 | locus YGR229C, strain SMI1, hits give low values 0.993 | locus YGR252W, strain gcn5, hits give low values 1.06 | locus YHR013C, strain ard1, hits give low values 1.01 | locus YHR027C, strain rpn1, hits give low values 0.995 | locus YHR030C, strain SLT2, hits give low values 0.992 and 1.01 | locus YHR079C, strain IRE1 (second series), hits give low values 0.977 | locus YHR079C, strain IRE1, hits give low values 1 | locus YHR094C, strain hxt1, hits give low values 0.978 | locus YHR129C, strain ARP1, hits give low values 1.02 | locus YHR142W, strain chs7, hits give low values 0.99 | locus YHR200W, strain rpn10, hits give low values 0.981 | locus YIL066C, strain RNR3, hits give low values 0.989 | locus YIL073C, strain SPO22, hits give low values 0.946 | locus YIL125W, strain kgd1, hits give low values 0.982 | locus YIR030C, strain dcg1, hits give low values 0.984 | locus YJL092W, strain hpr5, hits give low values 0.995 | locus YJL095W, strain BCK1 (second series), hits give low values 1 | locus YJL095W, strain BCK1, hits give low values 1.01 | locus YJL115W, strain asf1, hits give low values 0.99 | locus YJL129C, strain trk1, hits give low values 0.977 | locus YJL134W, strain LCB3, hits give low values 0.988 | locus YJL154C, strain vps35, hits give low values 0.998 | locus YJL164C, strain tpk1, hits give low values 0.989 | locus YJL166W, strain qcr8, hits give low values 0.979 | locus YJL168C, strain set2, hits give low values 0.983 | locus YJL187C, strain SWE1 (second series), hits give low values 0.984 | locus YJL187C, strain SWE1, hits give low values 0.991 | locus YJR043C, strain POL32, hits give low values 0.998 | locus YJR066W, strain TOR1, hits give low values 0.942
